Measured values: PubChem BioAssay (Tox21)
Results filed as inconclusive are left out. Activity calls are given as the source filed them. Unless noted, calls come from the whole dose curve.

Tests used:
[1] = Nuclear factor erythroid 2-related factor 2/antioxidant responsive element (Nrf2/ARE) small molecule agonists: qHTS cell viability counter screen in human keratinocytes (AID 1919968; active = well fitted curve in the direction sought with a large enough effect in the repeat runs; an effect the other way counts as inactive or inconclusive; note: nearly all actives have a fitted effect of over 55% in size)
Outline: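 Measured as CellTiter-Fluor fluorescence, this readout tracks cytotoxicity in the same wells as the ARE-luciferase screen. HaCaT reporter cells (1,500/well) received compounds after a 5 h pre-incubation and were exposed for 23 h.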

[2] = Nuclear factor erythroid 2-related factor 2/antioxidant responsive element (Nrf2/ARE) small molecule agonists: luciferase reporter gene qHTS assay in human keratinocytes (AID 1919969); note: nearly all actives have a fitted effect of over 35% in size
[3] = target: Gonadotropin-releasing hormone receptor (Homo sapiens) (UniProt P30968); test: Human gonadotropin-releasing hormone receptor (GnRHR) small molecule agonists, calcium flux assay in GnRHR-HEK293 cells (AID 1920063); note: nearly all actives have a fitted effect of over 35% in size
Outline: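 Fluorescence kinetics (480 nm excitation, 540 nm emission; 3 min, 1 s steps) report calcium mobilisation in human GnRHR-HEK293 cells in agonist mode. Dye incubation: 1 h, 37 C.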

[4] = target: KiSS-1 receptor (Homo sapiens) (UniProt Q969F8); test: Human kisspeptin (KISS1R) small molecule agonists, calcium flux assay in KISS1R-HEK293 cells (AID 1920064; active = well fitted curve in the direction sought with a large enough effect in the repeat runs; an effect the other way counts as inactive or inconclusive)
Outline: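 Measures KISS1R agonism through calcium-sensitive dye fluorescence in stably transfected HEK293 cells, read for 3 min after pin-tool compound delivery; 15-point titrations in triplicate.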

[5] = G protein-coupled receptor (GPCR) small molecule agonists, calcium flux assay: HEK293 wild type cell line counter screen (AID 1920065)
Outline: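 Readout: fluorescence at 480 nm excitation/540 nm emission, sampled at 1 s intervals for 3 min. Cells had been cultured 18 h, then dye-loaded 1 h at 37 C before compound or ATP addition.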

[6] = p53 small molecule agonists, cell-based qHTS assay with human liver microsomes (AID 1963577)
Outline: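 Fluorescence of the beta-lactamase reporter in p53RE-bla cells, detected with LiveBLAzer substrate (2 h, room temperature, dark), served as the read-out after 16 h compound exposure at 37 C with human liver microsomes and NADPH, each 0.5 mg/mL final.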

[7] = p53 small molecule agonists, cell-based qHTS assay with rat liver microsomes (AID 1963578)
Outline: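 Cells carrying a p53 response element–beta-lactamase reporter were plated and rested 5 h, then dosed with compound in DMSO plus rat liver microsomes and NADPH, each at 0.5 mg/mL final. After 16 h at 37 C, LiveBLAzer substrate was added for 2 h.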

[8] = p53 small molecule agonists, cell-based qHTS assay with human liver microsomes: qHTS cell viability counter screen (AID 1963579); note: nearly all actives have a fitted effect of over 45% in size
Outline: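 Cytotoxicity counter screen: p53RE-bla, 4,000 cells/well; 5 h settle, 37 C/5% CO2; cpd + HLM 0.5 mg/mL + NADPH 0.5 mg/mL (final); 16 h, 37 C; CellTiter-Glo, 30 min RT, luminescence.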

[9] = p53 small molecule agonists, cell-based qHTS assay with rat liver microsomes: qHTS cell viability counter screen (AID 1963580); note: nearly all actives have a fitted effect of over 45% in size
Outline: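 p53RE-bla HCT-116 cells were exposed 16 h at 37 C to compounds with rat liver microsomes (0.5 mg/mL) and NADPH (0.5 mg/mL). Viability was measured in the same wells as ATP content by CellTiter-Glo luminescence.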

[10] = p53 small molecule agonists, cell-based qHTS assay: qHTS cell viability counter screen (AID 1963581); note: nearly all actives have a fitted effect of over 45% in size
Outline: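 In the same plates used for the p53 bla reporter, HCT-116 cells given compounds for 16 h at 37 C received CellTiter-Glo; luminescence was recorded 30 min later at room temperature.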

[11] = p53 small molecule agonists, cell-based qHTS assay (AID 1963582; active = well fitted activation curve with a large enough effect in the signal ratio in the repeat runs, not every such curve was filed as active; the % refers to the signal ratio)
Outline: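 Compounds are pin-transferred in DMSO onto p53RE-bla cells and incubated 16 h at 37 C. The B/G FRET beta-lactamase substrate is then applied for 2 h at RT and fluorescence recorded.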

[12] = target: 5-hydroxytryptamine receptor 2A (Homo sapiens) (UniProt P28223); test: 5-hydroxytryptamine receptor 2A (HTR2A) small molecule antagonists, cell-based qHTS assay (AID 1963586); note: nearly all actives have a fitted effect of over 45% in size
Outline: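 Antagonist-mode intracellular calcium assay: DOI (4 nM) added after 5 min compound pre-incubation at room temperature to dye-loaded HTR2A-CHO cells. Fluorescence followed for 3 min, sampled every second.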

[13] = target: 5-hydroxytryptamine receptor 2A (Homo sapiens) (UniProt P28223); test: 5-hydroxytryptamine receptor 2A (HTR2A) small molecule agonists, cell-based qHTS assay (AID 1963587); note: nearly all actives have a fitted effect of over 30% in size
Outline: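 CHO cells stably expressing human HTR2A, plated 18 h, loaded with calcium dye 1 h at 37 C. Agonist mode: compounds added and intracellular calcium fluorescence recorded kinetically for 2 min at 1 sec intervals.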

[14] = target: Muscarinic acetylcholine receptor M1 (Homo sapiens) (UniProt P11229); test: Cholinergic receptor muscarinic 1 (CHRM1) small molecule antagonists, cell-based qHTS assay (AID 1963588); note: nearly all actives have a fitted effect of over 40% in size
Outline: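 CHRM1-CHO calcium-flux assay, antagonist mode. Cells were seeded 18 h, dye-loaded 1 h at 37 C and given compound for 5 min at RT, then acetylcholine was added at 50nM. FDSS fluorescence was read 3 min; 15 concentrations, three runs.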

[15] = target: Muscarinic acetylcholine receptor M1 (Homo sapiens) (UniProt P11229); test: Cholinergic receptor muscarinic 1 (CHRM1) small molecule agonists, cell-based qHTS assay (AID 1963589); note: nearly all actives have a fitted effect of over 35% in size
Outline: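 Each compound was tested at 15 concentrations across three independent runs on dye-loaded CHO cells stably expressing human CHRM1, reading intracellular calcium fluorescence kinetically at 1 sec intervals.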

[16] = cAMP Responsive Elements (CRE) small molecule agonists, cell-based qHTS assay (AID 1963590)
Outline: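 Cell line: CRE-bla HEK 293T; medium DMEM/10% dialyzed FBS/0.1 mM NEAA/1 mM pyruvate/25 mM HEPES; 3 h compound exposure; beta-lactamase FRET readout after 2 h substrate loading at RT.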

[17] = cAMP Responsive Elements (CRE) small molecule antagonists, cell-based qHTS assay (AID 1963591; active = well fitted inhibition curve with a large enough effect in the signal ratio in the repeat runs, not every such curve was filed as active; the % refers to the signal ratio)
Outline: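 Inhibition of NKH477-driven (0.25 uM final) CRE-beta-lactamase signal in HEK293T cells, 3 h compound exposure at 37 °C, detected by FRET substrate fluorescence.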

[18] = target: Beta-2 adrenergic receptor (Homo sapiens) (UniProt P07550); test: Adrenergic beta2 receptor (ADRB2) small molecule antagonists, cell-based qHTS assay (AID 1963592); note: series mostly up to about 92 µM; nearly all actives have a fitted effect of over 50% in size
Outline: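 Cells (CHO, stable ADRB2 overexpression) incubated 18-20hr at 37C; compounds added from DMSO; agonist mix (1nM isoproterenol, 100uM IBMX, 25uM Ro-20-1724) added; 0.5hr RT; d2-cAMP and anti-cAMP-cryptate added; 1hr RT; 665/615 nm read.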

[19] = target: D(2) dopamine receptor (Homo sapiens) (UniProt P14416); test: Dopamine D2 receptor (DRD2) small molecule antagonists, cell-based qHTS assay (AID 1963595; active = well fitted inhibition curve with a large enough effect in the signal ratio in the repeat runs, with a control signal flat; the % refers to the signal ratio)
Outline: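 HEK293 cells stably expressing DRD2 were preincubated with 0.1 mM Ro20-1724, then with compound for 10 min at room temperature. Cells were stimulated with 200 nM NKH477 plus 12 nM quinpirole for 30 min, and cAMP was read by HTRF.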

[20] = target: D(2) dopamine receptor (Homo sapiens) (UniProt P14416); test: Dopamine D2 receptor (DRD2) small molecule agonists, cell-based qHTS assay (AID 1963594); note: nearly all actives have a fitted effect of over 35% in size
Outline: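 HEK293 cells stably expressing human DRD2, pre-treated with PDE inhibitor Ro20-1724 (0.1 mM final) and compound 10 min at room temperature, then stimulated with NKH477 (200nM […]) for 30 min. cAMP read by HTRF (665/620 nm).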
% is set by controls: 0 for no effect and ±100 for the full control effect.

Gonadotropin-releasing hormone receptor (Homo sapiens), sequence (P30968 whole entry, looked up): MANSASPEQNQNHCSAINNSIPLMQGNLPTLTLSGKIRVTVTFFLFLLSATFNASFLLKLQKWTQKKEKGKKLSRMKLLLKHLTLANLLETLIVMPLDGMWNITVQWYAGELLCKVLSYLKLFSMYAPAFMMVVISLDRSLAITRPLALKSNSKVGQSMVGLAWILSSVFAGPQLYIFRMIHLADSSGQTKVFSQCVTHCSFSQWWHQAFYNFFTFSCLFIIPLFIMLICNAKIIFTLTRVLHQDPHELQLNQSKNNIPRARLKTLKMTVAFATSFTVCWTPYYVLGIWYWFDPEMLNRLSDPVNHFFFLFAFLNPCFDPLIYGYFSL
KiSS-1 receptor (Homo sapiens), sequence (Q969F8 whole entry, looked up): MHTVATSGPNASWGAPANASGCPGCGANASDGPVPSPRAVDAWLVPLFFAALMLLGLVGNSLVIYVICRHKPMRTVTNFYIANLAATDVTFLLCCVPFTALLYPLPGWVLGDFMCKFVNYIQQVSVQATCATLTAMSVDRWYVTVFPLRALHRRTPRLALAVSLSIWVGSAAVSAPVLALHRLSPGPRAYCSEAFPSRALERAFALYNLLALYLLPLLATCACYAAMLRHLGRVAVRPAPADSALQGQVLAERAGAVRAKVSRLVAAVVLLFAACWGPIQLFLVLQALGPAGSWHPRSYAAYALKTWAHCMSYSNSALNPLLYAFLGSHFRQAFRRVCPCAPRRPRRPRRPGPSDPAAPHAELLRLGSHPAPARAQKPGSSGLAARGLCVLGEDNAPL
Beta-2 adrenergic receptor (Homo sapiens), sequence (P07550 whole entry, looked up): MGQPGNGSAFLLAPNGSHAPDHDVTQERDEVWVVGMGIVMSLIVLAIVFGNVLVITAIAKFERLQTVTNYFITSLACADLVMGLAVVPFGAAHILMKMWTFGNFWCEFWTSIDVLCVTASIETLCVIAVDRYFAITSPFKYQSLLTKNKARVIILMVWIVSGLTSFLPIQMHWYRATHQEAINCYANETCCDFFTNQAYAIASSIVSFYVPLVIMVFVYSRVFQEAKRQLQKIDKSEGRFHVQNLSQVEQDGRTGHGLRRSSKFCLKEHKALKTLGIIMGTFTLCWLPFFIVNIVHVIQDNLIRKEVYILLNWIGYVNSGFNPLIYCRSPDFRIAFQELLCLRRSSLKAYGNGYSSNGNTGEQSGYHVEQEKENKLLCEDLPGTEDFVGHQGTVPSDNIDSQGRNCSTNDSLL
D(2) dopamine receptor (Homo sapiens), sequence (P14416 whole entry, looked up): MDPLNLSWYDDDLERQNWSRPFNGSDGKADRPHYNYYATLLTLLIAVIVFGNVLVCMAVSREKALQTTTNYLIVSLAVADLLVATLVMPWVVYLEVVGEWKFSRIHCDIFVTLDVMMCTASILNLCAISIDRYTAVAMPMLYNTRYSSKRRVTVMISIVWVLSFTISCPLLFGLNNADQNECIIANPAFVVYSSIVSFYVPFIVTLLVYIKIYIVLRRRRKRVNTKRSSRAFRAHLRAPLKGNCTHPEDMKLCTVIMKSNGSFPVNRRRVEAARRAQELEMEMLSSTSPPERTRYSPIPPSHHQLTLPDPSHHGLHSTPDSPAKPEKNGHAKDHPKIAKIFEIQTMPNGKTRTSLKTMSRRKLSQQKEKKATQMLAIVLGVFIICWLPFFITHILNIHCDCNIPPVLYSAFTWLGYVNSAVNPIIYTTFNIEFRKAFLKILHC
Muscarinic acetylcholine receptor M1 (Homo sapiens), sequence (P11229 whole entry, looked up): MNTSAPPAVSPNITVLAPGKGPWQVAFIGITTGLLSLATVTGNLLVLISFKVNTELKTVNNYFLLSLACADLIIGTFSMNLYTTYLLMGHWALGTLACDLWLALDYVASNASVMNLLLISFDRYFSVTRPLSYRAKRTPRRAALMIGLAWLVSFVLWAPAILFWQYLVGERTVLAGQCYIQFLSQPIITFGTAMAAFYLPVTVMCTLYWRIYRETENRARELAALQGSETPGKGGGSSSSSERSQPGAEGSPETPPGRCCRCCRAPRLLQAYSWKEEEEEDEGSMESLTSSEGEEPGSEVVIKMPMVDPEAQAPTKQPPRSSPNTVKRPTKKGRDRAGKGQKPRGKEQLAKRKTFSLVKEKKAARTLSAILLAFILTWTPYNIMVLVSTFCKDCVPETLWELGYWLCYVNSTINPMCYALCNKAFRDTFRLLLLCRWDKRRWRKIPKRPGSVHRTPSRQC
5-hydroxytryptamine receptor 2A (Homo sapiens), sequence (P28223 whole entry, looked up): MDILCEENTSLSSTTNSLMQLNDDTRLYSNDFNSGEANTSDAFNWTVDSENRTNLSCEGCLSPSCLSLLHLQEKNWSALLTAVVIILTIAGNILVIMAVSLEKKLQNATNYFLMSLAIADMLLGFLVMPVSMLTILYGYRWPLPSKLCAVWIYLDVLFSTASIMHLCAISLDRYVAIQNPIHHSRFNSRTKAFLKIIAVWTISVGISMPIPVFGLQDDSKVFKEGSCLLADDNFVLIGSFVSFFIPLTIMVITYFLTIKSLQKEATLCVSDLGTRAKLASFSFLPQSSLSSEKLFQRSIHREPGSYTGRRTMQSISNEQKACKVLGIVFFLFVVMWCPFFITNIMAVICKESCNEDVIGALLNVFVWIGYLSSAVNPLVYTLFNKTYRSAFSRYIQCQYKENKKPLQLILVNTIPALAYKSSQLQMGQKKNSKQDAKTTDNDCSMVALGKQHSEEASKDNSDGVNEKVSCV

CC[N+](C)(C)c1cccc(O)c1
inactive: Potency [1] | Potency [2] | Potency [3] | Potency [4] | Potency [5] | Potency [6] | Potency [7] | Potency [8] | Potency [9] | Potency [10] | Potency [11] | Potency [12] | Potency [13] | Potency [14] | Potency [15] | Potency [16] | Potency [17] | Potency [18] | Potency [19]

C=CCCCCCCCCCCCCCCCC
inactive: activity change, negative = cytotoxicity [1] 2.1% [at 8.39 µM] | activity, positive = activation [2] 1.31% [at 8.39 µM] | activity change [3] 0.969% [at 5.22 µM, hits give high values] | activation [4] 0.739% [at 6.97 µM] | activation [5] -0.775% [at 5.23 µM] | activation [6] -1.7% [at 5.99 µM] | activation [7] -2.36% [at 5.99 µM] | activity change, negative = cytotoxicity [8] -5.51% [at 5.99 µM] | activity change, negative = cytotoxicity [9] -2.99% [at 5.99 µM] | activity change, negative = cytotoxicity [10] -20.9% [at 5.99 µM] | activation [11] 2.83% [at 5.99 µM] | activity, negative = inhibition [12] -3.97% [at 5.62 µM] | activation [13] -2.29% [at 7.02 µM] | activity, negative = inhibition [14] -31.3% [at 5.58 µM] | activation [15] 1.23% [at 6.97 µM] | activation [16] 0.435% [at 8.39 µM] | activity change, negative = inhibition [17] -13% [at 8.39 µM] | activity change, negative = inhibition [18] -9.53% [at 8.39 µM] | activation [20] 0.185% [at 8.39 µM] | activity change, negative = inhibition [19] -1.92% [at 8.38 µM]

O=C(Cl)c1ccc(C(=O)Cl)cc1
inactive: Potency [1] | Potency [2] | Potency [3] | Potency [4] | Potency [5] | Potency [6] | Potency [7] | Potency [8] | Potency [9] | Potency [10] | Potency [11] | Potency [12] | Potency [13] | Potency [14] | Potency [15] | Potency [16] | Potency [17] | Potency [18] | Potency [20] | Potency [19]

Nc1cc(S(=O)(=O)O)ccc1S(=O)(=O)O
inactive: Potency [1] | Potency [2] | Potency [3] | Potency [4] | Potency [5] | Potency [6] | Potency [7] | Potency [8] | Potency [9] | Potency [10] | Potency [11] | Potency [12] | Potency [13] | Potency [14] | Potency [15] | Potency [16] | Potency [17] | Potency [18] | Potency [20] | Potency [19]

Cc1cccc(N(C)C)c1
inactive: Potency [1] | Potency [2] | Potency [3] | Potency [4] | Potency [5] | Potency [6] | Potency [7] | Potency [8] | Potency [9] | Potency [10] | Potency [11] | Potency [12] | Potency [13] | Potency [14] | Potency [15] | Potency [16] | Potency [17] | Potency [18] | Potency [20] | Potency [19]

CCC(=O)OCc1ccccc1
inactive: Potency [1] | Potency [2] | Potency [3] | Potency [4] | Potency [5] | Potency [6] | Potency [7] | Potency [8] | Potency [9] | Potency [10] | Potency [11] | Potency [12] | Potency [13] | Potency [14] | Potency [15] | Potency [16] | Potency [17] | Potency [18] | Potency [20] | Potency [19]

CC(=O)OCCC1CCCCC1
inactive: Potency [1] | Potency [2] | Potency [3] | Potency [4] | Potency [5] | Potency [6] | Potency [7] | Potency [8] | Potency [9] | Potency [10] | Potency [11] | Potency [12] | Potency [13] | Potency [14] | Potency [15] | Potency [16] | Potency [17] | Potency [18] | Potency [20] | Potency [19]
